# Mcl1 Bid PPI: Mcl-1/Bid interaction inhibition. Q07820. TR-FRET Mcl-1/Bid-Dy647 peptide binding, 1536-well. inhibition, % at 21.7 µM. 0.97% of 220,000 active;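 active = compounds that cut the binding signal by more than half at the single screening dose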;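 note: His-tagged Mcl-1 with europium anti-His antibody binding Bid BH3 peptide; 0% = Mcl-1 plus peptide wells and 100% = peptide-only wells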
# Mcl1 Noxa PPI: Mcl-1/Noxa interaction inhibition. TR-FRET Mcl-1/Noxa peptide binding, 2 h. inhibition, % at 21.7 µM. 1.5% of 220,000 active. AID 1022;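 active = compounds that cut the protein-peptide binding signal by more than 50% relative to plate controls in a single-dose test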;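 note: His-tagged Mcl-1 with rhodamine Noxa BH3 peptide and terbium anti-His antibody; 0% = Mcl-1 plus Noxa peptide wells and 100% = peptide-only wells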
# GLD-1 RNA inh: GLD-1-TGE RNA interaction inhibition (C. elegans); purified GLD-1 + fluorescein TGE RNA, fluorescence polarization; 0.44% of 320,000 active; inhibition, % at 5.96 µM; AID 2280;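 active = percent inhibition above a per-plate cutoff, the plate mean of test compounds plus 3 SD, cut at about 30% in these data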;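 note: 0% = DMSO wells with GLD-1 and probe and 100% = wells lacking GLD-1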
# MCL1-BIM inh: inhibitors of human MCL1 binding to BIM-BH3 peptide; Q07820; GST-MCL1 / FITC-Bim-BH3 fluorescence polarization; inhibition, % at 10.9 µM; 0.68% of 320,000 active; AID 2057;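 active = inhibition above the mean inhibition of all tested compounds plus 3 SD, set per campaign, cut at about 40% in these data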;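 note: 0% = DMSO wells and 100% = unlabeled Bim-BH3 peptide control; higher means more loss of mP so more displacement of Bim peptide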
# BCLXL inh: blocks human Bcl-xL binding to Bim BH3 peptide; GST-Bcl-xL / FITC-Bim BH3 peptide fluorescence polarization; Q07817; inhibition, % at 10.9 µM; 0.7% of 320,000 active;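 active = inhibition above the mean of all tested compounds plus 3 SD, cutoff set per campaign, cut at about 30% in these data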;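 note: 0% = DMSO wells and 100% = unlabeled Bim-BH3 peptide competitor; inhibitors lower millipolarization by displacing the labeled peptide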
# Target sequence (Q07817 whole entry, looked up): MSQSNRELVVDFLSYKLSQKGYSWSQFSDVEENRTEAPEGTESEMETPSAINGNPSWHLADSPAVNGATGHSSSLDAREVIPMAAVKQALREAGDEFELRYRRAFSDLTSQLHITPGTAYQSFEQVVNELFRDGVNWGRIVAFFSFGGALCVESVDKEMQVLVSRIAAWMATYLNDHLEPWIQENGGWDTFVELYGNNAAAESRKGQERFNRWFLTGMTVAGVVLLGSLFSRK
# Bim-Mcl-1: inhibitors of Bim-Mcl-1 interaction, human. Q07820. Bead-based flow cytometry, Bim peptide-Mcl-1 binding. inhibition, % at 10 µM. 0.1% of 190,000 active; in the data active = inhibition above about 40%;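 note: 0% = no compound tracer wells and 100% = peptide blocker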
# Numbers without * were called inactive; · = no result shown. A selection: hits, their analogues and other compounds. The true share with any hit is near 2.3%.
SMILES,Mcl1 Bid PPI,Mcl1 Noxa PPI,GLD-1 RNA inh,MCL1-BIM inh,BCLXL inh,Bim-Mcl-1
O=C(CSc1ccc2ccccc2c1)N1CCN(c2ccc(O)cc2)CC1,-38,60*,5,2,8,·
Cc1cc(-c2ccc(S(=O)(=O)N3CCN(c4cccc(C)c4C)CC3)s2)on1,·,·,2,-6,-1,·
O=C(NN1C(=O)/C(=C/C=C/c2ccccc2)SC1=S)c1ccncc1,-5,14,-47,-79,-50,3
CCSc1nnc(NC(=O)C(Cc2ccccc2)n2cccc2)s1 (centres undefined),64*,28,-1,7,6,0
O=C(Nc1nc2ccccc2s1)c1cc(-c2ccco2)nc2ccccc12,63*,59*,-7,16,9,-3
COc1ccc(-c2nn(C)c(=O)c3ccccc23)cc1CNC(=O)NC1CCCCC1,62*,-19,5,-15,-3,1
CCOC(=O)c1c(NC(=O)N/N=C/c2ccc(O)c(OC)c2)sc(C(C)=O)c1C,71*,84*,2,0,4,·
O=C(N/N=C/c1cccc(O)c1)c1ccc(NC(=O)c2cccc([N+](=O)[O-])c2)cc1,-3,60*,1,-7,-7,0
O=C(O)CCN1C(=O)/C(=C\c2ccc(OCc3ccccc3)c(OCc3ccccc3)c2)SC1=S,·,·,6,4,3,·
O=C(NCc1ccc(Cl)cc1)c1cnccn1,-34,13,5,-2,-2,1
O=C1CN(C(=O)CCN2CCOCC2)C(c2ccccc2)c2cc(Br)ccc2N1 (centres undefined),-25,15,3,1,2,44*
COc1ccc(OC)c(NC(=S)NCc2ccccc2OC)c1,-61,11,15,33,30*,-4
CCN(CC)CC(=O)NC12CC3CC(CC(C3)C1)C2,63*,37,-2,-4,1,0
COc1ccc([C@H]2CC(=O)C=C(c3cc(C=O)ccc3OC)C2)cc1,·,·,2,1,0,·
CC(=O)n1cc(Nc2ccccc2C(=O)O)c2ccccc21,-28,11,1,5,11,-2
S=c1[nH]c(-c2ccccc2)cn1/N=C/c1ccncc1,-24,27,7,5,1,·
CCOc1ccc(S(=O)(=O)NCc2ccc3c(c2)OCO3)cc1C(=O)O,·,·,5,1,5,·
Cc1cc(C)nc(N/N=C/C2=C(N3CCOCC3)C(=C\c3ccc(Cl)cc3)/CC2)n1,-117,36,8,-5,-2,-5
Cc1cc([N+](=O)[O-])cc2c1NC(c1ccccn1)C1CC=CC21 (centres undefined),-9,41,-4,19,11,3
N#CC1=C(S)N(c2ccccc2)C(c2ccc(-c3cc(Cl)ccc3Cl)o2)NC1=O (centres undefined),-32,76*,3,-8,-11,-4
COc1ccc(Cl)cc1NC(=O)C1CCCN(c2ncnc3c2nc2n3CCCCC2)C1 (centres undefined),·,·,4,1,3,·
N#Cc1cc(-c2ccccc2)nn1-c1ccccc1,27,97*,-2,43*,45*,5
CC1CCN(c2nc3ccccn3c(=O)c2C=O)CC1,-49,-6,3,2,6,-3
Nc1ccc(C(=O)N2CCN(S(=O)(=O)c3ccc4c(c3)OCCO4)CC2)cc1[N+](=O)[O-],·,·,1,1,1,·
CSc1ccc(CCNC(=O)c2cc(C)nn2-c2ccccc2)cc1,-108,0,4,3,2,·
SMILES,Mcl1 Bid PPI,Mcl1 Noxa PPI,GLD-1 RNA inh,MCL1-BIM inh,BCLXL inh,Bim-Mcl-1
N#Cc1cccc(N=Cc2c(O)ccc3ccccc23)c1,-22,55*,0,3,5,2
COc1ccccc1NC(=O)CCn1c(=O)c2cccn2c2ccccc21,·,·,-3,4,5,·
O=C(Nc1ccccc1N1CCOCC1)c1cccs1,-5,11,-2,4,7,82*
COC(=O)/C(=N/Nc1ccccc1)N1CCCc2ccccc21,95*,19,-8,-5,-2,-2
CCCCn1nc(C(=O)N2CCN(S(=O)(=O)c3ccccc3)CC2)c2ccccc2c1=O,·,·,-1,-4,2,·
COc1cc(OC)cc(C(=O)Nc2cc(-c3cn4cccnc4n3)ccc2C)c1,-8,19,-7,-3,4,-1
